Experimental data taken from PMC4336329 (PLoS ONE, 2015).
The whole screen tested about 310,000 compounds, of which about 14,000 (4.5%) showed an effect of 50% or more. The effect is printed as a negative number. The list comes from a sample in which strong results are over-represented; it also holds similar structures and randomly drawn compounds.

Biological target: human ether-à-go-go-related gene (hERG) potassium channel (human, UniProt Q12809)
Experiment: primary screen, population patch clamp on CHO cells stably expressing hERG; higher = less effect of the substance
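Note: peak tail current of the secondary pulse compared with the same well before compound.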

human ether-à-go-go-related gene (hERG) potassium channel, sequence (Q12809 whole entry, looked up): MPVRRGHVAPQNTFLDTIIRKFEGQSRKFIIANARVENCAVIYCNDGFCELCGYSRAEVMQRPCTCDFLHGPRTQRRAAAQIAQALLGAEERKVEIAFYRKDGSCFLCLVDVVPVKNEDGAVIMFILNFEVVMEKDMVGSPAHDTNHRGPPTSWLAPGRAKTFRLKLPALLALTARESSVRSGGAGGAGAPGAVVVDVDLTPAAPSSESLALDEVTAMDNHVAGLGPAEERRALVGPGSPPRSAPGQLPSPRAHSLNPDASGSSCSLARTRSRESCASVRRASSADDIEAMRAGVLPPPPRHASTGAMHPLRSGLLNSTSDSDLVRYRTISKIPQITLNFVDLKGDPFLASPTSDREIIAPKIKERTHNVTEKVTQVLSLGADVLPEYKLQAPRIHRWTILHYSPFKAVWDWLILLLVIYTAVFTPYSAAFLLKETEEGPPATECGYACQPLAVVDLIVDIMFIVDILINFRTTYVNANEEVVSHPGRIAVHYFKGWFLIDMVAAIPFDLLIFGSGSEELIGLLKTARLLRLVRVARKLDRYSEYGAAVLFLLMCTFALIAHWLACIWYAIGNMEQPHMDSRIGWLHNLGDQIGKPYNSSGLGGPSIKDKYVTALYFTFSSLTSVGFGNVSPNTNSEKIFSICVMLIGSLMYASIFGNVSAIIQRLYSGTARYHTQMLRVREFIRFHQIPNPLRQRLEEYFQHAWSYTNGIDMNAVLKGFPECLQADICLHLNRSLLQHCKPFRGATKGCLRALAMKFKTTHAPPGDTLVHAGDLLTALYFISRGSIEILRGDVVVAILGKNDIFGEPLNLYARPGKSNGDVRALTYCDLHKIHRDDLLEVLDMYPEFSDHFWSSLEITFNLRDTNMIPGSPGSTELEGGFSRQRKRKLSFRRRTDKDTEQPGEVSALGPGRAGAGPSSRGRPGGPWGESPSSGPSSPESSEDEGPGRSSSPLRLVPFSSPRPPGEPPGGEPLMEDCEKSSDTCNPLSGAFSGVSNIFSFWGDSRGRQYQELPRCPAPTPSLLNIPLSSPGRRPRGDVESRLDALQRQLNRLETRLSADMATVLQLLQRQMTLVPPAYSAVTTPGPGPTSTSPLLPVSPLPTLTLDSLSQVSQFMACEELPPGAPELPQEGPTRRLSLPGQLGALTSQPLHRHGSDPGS

| SMILES | hERG current change (%, negative = inhibition) at 10uM |
| --- | --- |
| Cc1ccccc1NCCC(=O)Nc1ccc(F)cc1 | -21.4% |
| COP(=O)(OC)C(NS(=O)(=O)c1ccccc1)C(Cl)(Cl)Cl (stereo not drawn) | 23.8% |
| CCc1noc(C)c1C(=O)OCC(=O)c1ccc(OC)c(OC)c1 | -5.3% |
| CCOC(=O)N1CCN(C(=O)c2sc3nc(-c4ccc(F)cc4)cn3c2C)CC1 | -62.1% |
| CC(C)(C)/C=N/NC(=O)CNC(=O)c1ccc2c(c1)OCCO2 | 15.6% |
| FC(F)(F)c1ccc2c(c1)ncn2C1CCN(Cc2nnnn2C2CCCCC2)CC1 | -59.6% |
| CC(C)(C)OC(=O)N1CCC(CC2CC(c3ccccc3)=NO2)(C(=O)O)CC1 (stereo not drawn) | 14.7% |
| CCS(=O)(=O)NCC(c1cccnc1)N1CCN(c2ccc(OC)cc2)CC1 (stereo not drawn) | -11.3% |
| CCn1c(SCC(=O)N(Cc2ccccc2)C2CCS(=O)(=O)C2)nc2ccccc2c1=O (stereo not drawn) | -61% |
| Cc1ccc(C(=O)NCC2CCCN2S(=O)(=O)c2ccc(C)cc2)cc1 (stereo not drawn) | -33.8% |
| COC(=O)C1=C(O)/C(=C\c2ccc(CNC(=O)C(=O)Nc3ccc(C)c(C)c3)o2)N=C1C | -17.8% |
| O=C(CNC(=O)C1COc2ccccc2O1)N/N=C\c1ccc(Cl)cc1 (stereo not drawn) | -69.4% |
| CC(C)(C)NC(=O)/C=C/c1cccc(C(F)(F)F)c1 | -8.66% |
| CCN(CC)S(=O)(=O)c1ccc(C(=O)NC(C)(C)C)cc1 | 19.1% |
| COC(=O)CN=Cc1c(C)[nH]n(-c2ccccc2)c1=O | -1.99% |
| CN(C)C(=O)Cn1cnc2c(cnn2-c2ccc(F)cc2)c1=O | -2.06% |
| COc1ccc(-c2nn3c(C4CCCCC4)nnc3s2)cc1OC | -15.2% |
| COc1ccc(/C=C(\NC(=O)c2ccco2)C(=O)NCCc2nc3ccccc3[nH]2)cc1 | -42.6% |
| O=C(CCc1ccc(S(=O)(=O)NCCc2ccccc2)cc1)N1CCN(Cc2ccc3c(c2)OCO3)CC1 | -48.5% |
| CC(=O)Nc1ccc2c(c1)N(S(=O)(=O)c1cccs1)CCC2 | -3.79% |
| COc1ccc2[nH]c3c(=O)n(CCc4ccccc4)cnc3c2c1 | -6.62% |
| COC(=O)C1Cc2c([nH]c3ccccc23)C(C)N1 (stereo not drawn) | -9.61% |
| O=C(NC(=S)N1CCN(c2ccc([N+](=O)[O-])cc2)CC1)c1ccco1 | -61.2% |
| COC(=O)c1ccccc1NC(=O)N1CCCC1 | -11.9% |

| SMILES | hERG current change (%, negative = inhibition) at 10uM |
| --- | --- |
| COC(=O)C1=NN(c2cccc(C)c2)C2C(=O)N(c3ccccc3OC)C(=O)C12 (stereo not drawn) | -4.79% |
| CCCCN(Cc1cccs1)S(=O)(=O)c1ccc(-c2ccc(=O)[nH]n2)s1 | -3.4% |
| COc1ccc(Cl)cc1C(=O)Nc1ccccc1N1CCN(C)CC1 | -79.3% |
| COc1cccc(OCCCCN2CC(C)OC(C)C2)c1.O=C(O)C(=O)O (stereo not drawn) | -4.73% |
| CC(c1ccccc1)N1C(=O)c2ccc(C(=O)NCc3cccnc3)cc2C1=O (stereo not drawn) | -18.4% |
| Cc1cc(C(=O)CSc2nnc(-c3ccc(Cl)cc3)n2C)c(C)n1CC1CCCO1 (stereo not drawn) | 8.08% |
| CC[N+](CC)(CC#Cc1ccccc1)CC(=O)c1ccc(Cl)cc1 | -60.3% |
| COc1ccc(S(=O)(=O)NCC2CCCO2)cc1NC(=O)c1ccc(Cl)cc1 (stereo not drawn) | -54% |
| Cc1cc(N2CCCN(C)CC2)nc2cc(Cl)ccc12 | -61.7% |
| CN(C)S(=O)(=O)c1cc(C(=O)OCCn2cnc3c2c(=O)n(C)c(=O)n3C)ccc1Cl | -39.7% |
| COc1ccc(-c2nc3ccccc3n2OCC(=O)O)cc1 | 18.5% |
| CCc1cccc2c(C(=O)C(NCCCOC)c3ccccc3)c[nH]c12 (stereo not drawn) | 2.05% |
| CCCCNC(=O)CN1C(=O)COc2ccc(S(=O)(=O)N3CCCCCC3)cc21 | -1.25% |
| Cc1cc2nc(-c3cccc(NC(=O)c4ccc(Br)o4)c3C)oc2cc1C | 5.67% |
| CCCN(CCC)CCCNC(=O)CN1C(=O)CSc2ccc(S(=O)(=O)N3CCOCC3)cc21 | 20.2% |
| CCN(CC)CCN(C(=O)c1c(F)cccc1F)c1nc2cc(C)cc(C)c2s1.Cl | -11.1% |
| CC1(C)CC(=O)/C(=C(\O)CCCN2C(=O)c3ccccc3C2=O)C(=NCCO)C1 | 11.7% |
| CCc1ccccc1NC(=O)CN1CCN(C(=O)CNC(=O)Cc2cccc3ccccc23)CC1 | -59.6% |
| CC(C)c1ccc(NC(=O)C(c2ccccc2)N2CCOCC2)cc1 (stereo not drawn) | -12.2% |
| O=C(Nc1c(C(=O)c2ccccc2)oc2ccccc12)c1cc(-c2ccccc2O)n[nH]1 | 9.34% |
| Cc1cccc(C2NC(c3cccc(C)c3)C(C)C(=O)C2C)c1 (stereo not drawn) | 8.92% |
| Cc1cccc(N2CC(C(=O)OCc3ccc([N+](=O)[O-])cc3)CC2=O)c1 (stereo not drawn) | -64% |
| Cc1cc(C)n(-c2cc(N3CCN(C(=O)c4cccc(Br)c4)CC3)ccc2[N+](=O)[O-])n1 | -67.6% |
| CC1(C)C(=O)Nc2ccccc2N1C(=O)COC(=O)CSc1ccc(F)cc1 | -2.24% |
